In all, about 48,000 compounds went through this assay and about 13,000 (27%) showed an effect of 50% or more. The list shows a part of the results.
The compounds below were run on Wolbachia pipientis (assay: Anti-Wolbachia Cell-Based Screen). Details: 5 µM.
Type: functional
Parameters: scale not given: in the data most compounds retested in dose-response had high values

Row | Compound | Percent Effect
1 | CCN(CC)C(=O)C(c1ccccc1)N1CCn2c(C)nnc2C1 (stereo not drawn) | -5.766%
2 | O=C(O)C(c1ccc2c(c1)OCCO2)N1CCCC1 (stereo not drawn) | 10.75%
3 | Cc1ccc(C(=O)NCC2CCN(Cc3ccccc3C#N)C2)cn1 (stereo not drawn) | -20.5%
4 | CNC(=O)CN(C)c1nc(-c2ccc(C(N)=O)cc2)nc2c1CCNC2 | 117.3%
5 | COc1ccc(OC)c([C@@H]2N[C@H](c3nccs3)Cc3ccsc32)c1 | 139.9%
6 | Cn1c(C2CC2)nc2cc(NC(=O)C3CC=CC3)ccc21 | -5.037%
7 | Cn1cc(CNC2CCc3c(ccc(=O)n3Cc3ccncc3)C2)cn1.O=C(O)C(F)(F)F.O=C(O)C(F)(F)F (stereo not drawn) | 101.4%
8 | COCCN1CCC(CNC(=O)C2(c3cccc(C)c3)CC2)C1 (stereo not drawn) | 112.6%
9 | O=C1NCCCCC1Sc1n[nH]c(=O)n1C1CC1 (stereo not drawn) | -5.028%
10 | CCCc1c(C(=O)N2CCN(c3nccc(OC)n3)CC2)cnn1C | 3.097%
11 | CC(C)(C)C(O)CN1CCN(C(=O)COCC2CC2)CC1 (stereo not drawn) | -3.893%
12 | CNS(=O)(=O)c1ccc(C(=O)N2CCCC2c2ccncc2)o1 (stereo not drawn) | 101.5%
13 | COc1cccc(OCc2cc(C(=O)NC[C@@H]3CCCN3)n[nH]2)c1 | -13.46%
14 | NC(=O)C1CCN(C(=O)NCc2ccc3c(c2)OCCO3)CC1 | 2.129%
15 | CCn1nccc1CNC(=O)Cn1cc2c(n1)c(C)nn2C(C)C | 116.7%
16 | CN(Cc1ccc(F)cc1)CC1(O)CCN(C(=O)c2ccn(C)n2)C1 (stereo not drawn) | 136.3%
17 | CC(C)N1CCC(N2CCN(C3CCC3)CC2CCO)CC1 (stereo not drawn) | 3.855%
18 | O=C(Nc1cccc(F)c1)C1CCN(Cc2noc(C3CC3)n2)CC1 | -5.725%
19 | CCN(CC)c1ncc(Cl)c(C(=O)NC2CC2)n1 | -2.852%
20 | COCc1noc(Cn2ncn3cccc3c2=O)n1 | -2.273%
21 | CS(=O)(=O)N1CC(=O)N(CCCc2ccccc2)CC(O)C1 (stereo not drawn) | 96.22%
22 | CC(C)NC(=O)NCc1cc(-c2cccc(Cl)c2)nn1C | 128.3%
23 | Cc1csc(CN2CC[C@H]3C[C@H](c4nnc(C)[nH]4)O[C@@H]3C2)n1 | 1.224%

Row | Compound | Percent Effect
24 | CO[C@H]1CN(C(=O)c2cccc(C)n2)CC[C@@]12CCCO2 | 114.9%
25 | CN(Cc1cccc(F)c1)C(=O)CN1CCCC1CCc1ccccc1 (stereo not drawn) | -6.226%
26 | O=C(N1CCC(Oc2ccncc2)C1)C1(c2ccccc2F)CC1 (stereo not drawn) | -11.14%
27 | Cc1ccc(CN(C)C(=O)CN2CCCC2Cn2cncn2)cc1 (stereo not drawn) | -14.18%
28 | COC(=O)c1ccc(S(=O)(=O)N2CCCn3ncnc32)s1 | 103.1%
29 | COCCNC(=O)c1ccnn1-c1ccc2ccccn12 | -19.09%
30 | c1cncc(-c2nnc([C@H]3CCN(CC4CCCCC4)C3)o2)c1 | 11.75%
31 | Cc1noc(C)c1CN1C[C@@H](NS(=O)(=O)N(C)C)[C@H](C(C)C)C1 | -5.186%
32 | Cc1cnc(N2CC[C@@H](N3CCOCC3)[C@@H]2Cc2ccncc2)nc1.O=C(O)C(F)(F)F.O=C(O)C(F)(F)F | -9.199%
33 | CCn1cc(CN2CCCn3nc(CCC(=O)NCCO)cc3C2)cn1 | -3.785%
34 | CNC(=O)CNC(=O)Nc1ccc(F)c(Br)c1 | 3.521%
35 | Cn1cccc1-c1cc(C(=O)N2CCCC2c2nccs2)[nH]n1 (stereo not drawn) | -11.21%
36 | O=C1N(CC2CCCCC2)CCCC1(O)CN1CCc2[nH]ncc2C1 (stereo not drawn) | -9.247%
37 | Cc1cc(NC(=O)CN(C)CC2CCCN2c2cccnn2)n(C)n1 (stereo not drawn) | -5.162%
38 | CN(Cc1ccc(F)cc1)CC1(O)CCN(C(=O)c2ccccc2)C1 (stereo not drawn) | -10.29%
39 | CCCN1C[C@H]2CC[C@@H]1CN(Cc1ccc(Cn3cccn3)cc1)C2 | -13.63%
40 | COc1ccc(-n2cnnc2CC2CCNCC2)cc1 | -7.776%
41 | Cc1nc(C)n(CC2CCCN(CCCS(=O)(=O)N(C)C)C2)n1 (stereo not drawn) | -11.1%
42 | CC(C)(C)CC(=O)NC(C)(C(N)=O)c1cccc(Cl)c1 (stereo not drawn) | 91.43%
43 | CC(NC(=O)COCC(F)(F)F)c1nnc2n1CCCCC2 (stereo not drawn) | 88.58%
44 | CCN(C)C(=O)c1ncn2c(C3CCN(S(C)(=O)=O)CC3)ccnc12 | -14.84%
45 | COc1ccc(C[C@@H]2CC[C@H](CN(C)C3CCN(C)CC3)O2)cc1 | 15.35%
46 | Cc1cc(NC(=O)CN2CCn3c(nnc3C(C)C)C2)on1 | -16.14%

Row | Compound | Percent Effect
47 | CCc1cnc(N2C[C@H](OCc3csc(C)n3)[C@H]3COC[C@H]32)nc1.O=C(O)C(F)(F)F.O=C(O)C(F)(F)F | 4.189%
48 | Cc1cc(CN2CCC(CNC(=O)c3ccc(C#N)cc3)C2)[nH]n1 (stereo not drawn) | -6.827%
49 | O=C(CC1Cn2ncnc2NC1=O)Nc1cccc(C(F)(F)F)c1 (stereo not drawn) | 102.6%
50 | CCCN1CCC(Nc2nc(C)ns2)CC1 | -28.04%
51 | Cc1cc2c(cc1C(=O)N1CCC3(CC(=O)NC3=O)C1)OCCO2 (stereo not drawn) | -6.886%
52 | CC1(C)CN=C(N2CCN(CCCN3CCOCC3)CC2)S1 | 99.8%
53 | CN1CCN(CCCNCc2cc(O)c3cc(F)ccc3n2)CC1 | -16.72%
54 | Cc1ccsc1CN(Cc1cccnc1)C1CC(C)(C)NC(C)(C)C1.O=C(O)CC(O)(CC(=O)O)C(=O)O | 106.7%
55 | Cc1ccc(NC(=O)Cn2ccc3c(=O)n(C)ccc32)cc1F | 136.8%
56 | O=C(c1ccc(=O)[nH]n1)N1CCCC(O)(CN2CCC(F)(F)CC2)CC1 (stereo not drawn) | 110.9%
57 | CCc1ccc(C(=O)NCCCC2(C3OCCO3)CCOCC2)cc1 | -33.3%
58 | CN(Cc1ccc2c(c1)OCO2)Cc1nc2c(cnn2C)c(=O)[nH]1 | 5.823%
59 | COc1ncc(C2CC(=O)NCc3nc4ccccn4c32)cn1 (stereo not drawn) | 2.979%
60 | CC(Cn1cccn1)NC(=O)Nc1cccnc1 (stereo not drawn) | -4.722%
61 | CCc1ccc(CN2CCN(C)C3(CCC(=O)N(CC4CC4)CC3)C2)o1 (stereo not drawn) | 1.557%
62 | COc1ncccc1CNC(=O)N1CCC(CN2CCOCC2)CC1 | -11.8%
63 | CCN1CC2(CCN(C(=O)C(C)Oc3cccc(Cl)c3)CC2)OC1=O (stereo not drawn) | -19.97%
64 | Cn1cc(C(=O)N2CCCC2CCc2ccccc2)cn1 (stereo not drawn) | 11.22%
65 | Cc1cc(C)c2c(N3CCN(Cc4ncccc4C)CC3)ncnc2n1 | -39.06%
66 | OCC1(CC2CC2)CCCN(Cc2ccc(C(F)(F)F)nc2)C1 (stereo not drawn) | -8.11%
67 | CCC(=O)N1CCCC1c1nc(N(C)C)ncc1-c1ccc(Cl)cc1 (stereo not drawn) | 84.51%
68 | CC(C)C(=O)N1CCN(CCOc2cccc(C#N)c2)CC1 | 22.03%

From ChEMBL document CHEMBL3988442, “University of Dundee, Small-Polar-MMV Screening Library” (2021)
